A selection: hits, their analogues and other compounds. The true share with any hit is near 11%.
HEK293 tox = kills HEK 293 cells; HEK 293 viability, ATP luminescence (CellTiter-Glo), 48-72 h; Potency, µM (top dose mostly 115 µM), for the others: top-dose activity change, negative = cytotoxicity, usual class: inhibitors; 94,000 compounds, 6.6% hits; AID 1345083; note: nearly all actives have a fitted effect of over 60% in size
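HEK 293 cells at 250 cells/well were exposed to compounds by pintool transfer for 48 or 72 hr at 37 degree Celsius, 5% CO2. Viability was read as ATP-coupled luminescence with CellTiter-Glo after 10 min at room temperature.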
NPR1 antag = human Npr1 receptor antagonism | Potency, µM (doses to about 46.3 µM), for the others: at the top dose activity change, negative = inhibition, actives largely listed as inhibitors | 76,000 compounds, 1.6% hits | AID 1347048 | HEK293 hNpr1 GloSensor cGMP, ANP-stimulated luminescence; calls by dose curve; note: nearly all actives have a fitted effect of over 60% in size
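HEK293 cells stably expressing human Npr1 and cGMP GloSensor pGS-40F, loaded 2 h with 2% GloSensor reagent, given compound 30 min at room temperature. Luminescence read before and 20 min after 0.1 nM hNppA.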
FLuc inh = inhibitors of firefly (Photinus pyralis) luciferase; P08659; purified P. pyralis luciferase, luminescence, biochemical; Potency, µM (series often up to 115 µM), most hits filed as inhibitors; 76,000 compounds, 2.5% hits; AID 1347043; note: nearly all actives have a fitted effect of over 65% in size
Target sequence (P08659 whole entry, looked up): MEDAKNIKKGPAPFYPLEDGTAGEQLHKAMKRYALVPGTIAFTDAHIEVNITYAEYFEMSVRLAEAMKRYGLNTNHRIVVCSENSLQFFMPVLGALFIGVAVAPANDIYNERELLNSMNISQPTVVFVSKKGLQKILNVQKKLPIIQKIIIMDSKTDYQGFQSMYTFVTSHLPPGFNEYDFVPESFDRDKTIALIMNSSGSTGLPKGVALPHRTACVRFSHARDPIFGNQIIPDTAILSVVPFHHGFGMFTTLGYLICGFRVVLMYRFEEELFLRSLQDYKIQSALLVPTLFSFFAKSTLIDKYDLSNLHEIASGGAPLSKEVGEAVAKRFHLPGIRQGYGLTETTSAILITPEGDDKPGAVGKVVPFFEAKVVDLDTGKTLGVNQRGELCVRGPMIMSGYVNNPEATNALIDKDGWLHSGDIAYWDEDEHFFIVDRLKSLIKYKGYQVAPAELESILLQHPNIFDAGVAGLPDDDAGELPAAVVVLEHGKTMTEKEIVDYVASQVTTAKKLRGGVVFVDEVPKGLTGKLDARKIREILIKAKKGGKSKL
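Cell-free enzyme assay, 10nM P. pyralis luciferase, luciferin and ATP each at 10uM. Inhibition profiled over a 6-point titration, read as luminescence.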
3T3 cytotox = cytotoxic compounds in NIH 3T3 cells. Potency, µM (series often up to 96.7 µM), without a hit: at the top dose activity change, negative = cytotoxicity, most hits filed as inhibitors. NIH 3T3 viability, CellTiter-Glo ATP luminescence, 48-72 h. 94,000 compounds, 4.3% hits; note: nearly all actives have a fitted effect of over 55% in size
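Cytotoxicity is measured as loss of cellular ATP: NIH 3T3 cells (400/well) are exposed to compound for 48 or 72 hr at 37 °C, then CellTiter-Glo luminescence is imaged after 10 min at room temperature.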
* = called active by the depositor; i = inactive; u = inconclusive; x = no result given; [ ] = remark or other dose. Unless noted, calls come from the whole dose curve; as a rule, active = well fitted curve in the direction sought with a large enough effect; inconclusive = small, poorly fitted or top-dose-only effect, or another doubt; inactive = no such curve, though single readings can be large; an effect the other way counts as inactive or inconclusive. % is set by controls: 0 for no effect and ±100 for the full control effect; potency is the fitted concentration of half-maximal effect.

SMILES	HEK293 tox	NPR1 antag	FLuc inh	3T3 cytotox
c1cc(-c2cc3c(ccn3Cc3ccncc3)c(N3CCOCC3)n2)c2cn[nH]c2c1	89.1µM*	-17.7%[70.6 µM]	i	14.1µM*
CCc1nc(N2CCc3ccccc3C2)ncc1C(=O)O	31.6µM*	-22.0%	22.4µM*	25.1µM*
COc1ccc(CN2Cc3[nH]cnc3C[C@H]2c2nc(-c3ccc4ccccc4c3)no2)cc1	44.7µM*	-20.2%	i	39.8µM*
CCOCCn1c(=O)[nH]c2cc(C(=O)NCc3ccc(F)c(F)c3)ccc21	-11.7%	-0.2%	i	-7.7%
Cc1c(-c2ccccc2F)[nH]c2ccc(CNC(=O)CCc3cnccn3)cc12	u	-3.7%	u	u
Cc1ccc(-c2cccc(CN3CCCC(NC(=O)Cc4ccccn4)C3)c2)cc1Cl (configuration not stated)	-20.4%	x	x	25.1µM*
CN1CC(=O)N(c2ccccc2)Cc2c(NCCCc3ccccc3)ncnc21	u	-9.7%	i	u
O=C(NCc1ccccc1)N1CCC(O)(c2csc(CN3CCc4ccccc4C3)n2)CC1	u	1.8%	i	u
COc1ccc(NC(=O)Cn2cccc2-c2nc(-c3ccccc3)no2)c(OC)c1	u	-14.8%	i	u
O=C(NCCc1ccccc1)c1nc2sccn2c1-c1ccc(C(F)(F)F)cc1	u	x	x	14.1µM*
Cc1nn2c(c1-c1ccccc1OCc1ccccc1)N(C(=O)C1CCOCC1)CCC2	u	-19.9%[70.6 µM]	i	u
Cc1noc(C)c1-c1cc2c(c(-c3cccc(OC(C)C)c3)c1)C(=O)N(C)C2	u	1.78µM*	i	u
O=C(C1CC1)N1CCC(C(=O)N2CCCC(c3nc4ccncc4[nH]3)C2)CC1 (configuration not stated)	i	x	x	-6.9%
O=C(c1ccc(C(F)(F)F)cc1)N1CCC(C(=O)N2CCCC(c3nc4ncccc4[nH]3)C2)CC1 (configuration not stated)	u	x	x	-30.6%
COCC(=O)NC1CCCN(c2ccnc3ccnn23)C1 (configuration not stated)	i	x	x	-4.0%[138 µM]
COc1ccc(-c2ccc3c(c2)C(=O)N2CC[C@H](NS(=O)(=O)c4cccs4)[C@H]2C(=O)N3)cc1	22.4µM*	u	u	u
O=C(NCCN1CCOCC1)c1ccc(-c2ccc(N3CCSCC3)nc2)cc1	u	-13.6%	u	-6.9%
O=C(C1CCCC1)N1CCC(C(=O)N2CCCC2c2nc3ccncc3[nH]2)CC1 (configuration not stated)	-2.9%	x	x	-9.9%
COc1cncc(Nc2cnc3ccc(-c4ccccc4)nn23)c1	-26.1%[172 µM]	-14.3%[70.6 µM]	i	u
Cc1ccc(-c2cccc(CN3CCCC(NC(=O)C4CC4)C3)c2)cc1Cl (configuration not stated)	35.5µM*	x	x	u
O=C(Nc1ccccc1)N[C@H]1CO[C@H]2[C@@H]1OC[C@H]2OC(=O)Nc1ccc(Oc2ccccc2)cc1	u	7.94µM*	u	u
O=C(c1ccccc1)N1CCCC(C(=O)N2CCC(c3nc4ncccc4[nH]3)CC2)C1 (configuration not stated)	-7.9%	x	x	-18.3%
O=C(Cc1ccsc1)N1CCC2(CC1)CN(Cc1ccccc1)CC2CO (configuration not stated)	u	-26.3%	i	u
COc1ccc(Nc2ccnc(N3CCCC(C(=O)NCc4cccc(F)c4)C3)n2)cc1 (configuration not stated)	12.6µM*	x	x	15.8µM*
Cc1ccccc1-c1nc(N2CCOCC2)cc2c1CN(Cc1ccccc1)C2=O	50.1µM*	-27.8%[70.6 µM]	i	25.1µM*
SMILES	HEK293 tox	NPR1 antag	FLuc inh	3T3 cytotox
CC1(C(=O)N2CCN(c3ccccn3)CC2)CCc2cnc(Nc3ccccc3)nc21 (configuration not stated)	112µM*	-16.7%[70.6 µM]	i	u
Cc1ccc(NC(=O)Nc2cccc(-c3ccc(N4CCOCC4)nn3)c2)cc1F	-25.6%	-25.7%	u	-6.1%
O=C(c1ccccc1)N1CCn2c(nn(-c3ccc(F)cc3)c2=O)C1	100µM*	2.4%[70.6 µM]	i	-18.6%[138 µM]
CC(C)(C)CN1CCOC[C@H]1c1ncc(-c2cccc(Cl)c2)[nH]1	100µM*	-18.0%[70.6 µM]	i	89.1µM*
O=C(NCCc1ccccc1)C1CCCN(c2ccnc3ccnn23)C1 (configuration not stated)	u	x	x	-29.2%[138 µM]
COCCOC1CCOC2(CCN(C(=O)CCCc3ccccc3)CC2)C1 (configuration not stated)	u	-10.8%	28.2µM*	-15.2%
c1cc(-c2cc3c(ccn3Cc3ccncc3)c(N3CCOCC3)n2)c2[nH]ncc2c1	89.1µM*	-13.4%[70.6 µM]	i	u
COc1ccc(-c2ccc3c(n2)CN(C)C(=O)CO3)cc1	u	u	u	100µM*
O=C(NC1CCN(Cc2ccc(-c3ccsc3)cc2)C1)c1ccccc1Cl (configuration not stated)	44.7µM*	x	x	u
N#Cc1cccc(CN2CCC3(CC2)CC(Cc2nc(C4CC4)no2)CCO3)c1 (configuration not stated)	44.7µM*	-30.4%	i	u
COCCNC(=O)c1coc(COc2ccc3c(c2)C(c2ccc(F)cc2)N(C(=O)C(C)C)CC3)n1 (configuration not stated)	8.91µM*	-1.2%	i	-28.4%
COc1ccc(-c2cc(-c3ccc4c(c3)CNC4=O)cn3cncc23)cc1	u	-4.0%[70.6 µM]	u	u
O=C(c1ccc[nH]1)N1CCN(C(=O)c2nnn3c2COC(c2ccc(Cl)cc2)C3)CC1 (configuration not stated)	-19.2%	-1.9%	i	-10.6%
N#CC1CCN(C(=O)c2cc(-c3cccs3)c3cccn3n2)CC1	79.4µM*	x	x	u
Cc1ncc(CC(=O)NCC2CCN(c3cnn(C)c(=O)c3)C2)c(=O)[nH]1 (configuration not stated)	-5.1%	9.6%	i	-0.8%
CCN1C(=O)CCN(Cc2cccc(C)c2)CC12CCOCC2	-5.6%	x	x	-16.6%
COc1ccc(C(=O)Nc2ccc(-c3noc([C@@H]4CCCN4Cc4cnc5ccccc5c4)n3)cn2)cc1	22.4µM*	12.6µM*	u	28.2µM*
CN1CC(=O)N(C2CCCNC2)Cc2c1ncnc2N1CCSCC1 (configuration not stated)	3.4%	x	x	-0.4%
O=C(NC1CCCN(c2cc(-c3ccc(Cl)cc3)[nH]n2)C1)c1ccc(Br)o1 (configuration not stated)	44.7µM*	-25.4%	i	u
CCN1C(=O)C2CC3(CCN(C(=O)CCc4c[nH]c5ccccc45)CC3)CN2C1=O (configuration not stated)	-19.1%	-2.9%	i	-24.7%

Screens from PubChem BioAssay.
